Holding throughout (test): DAPPL (digital affinity profiling via proximity ligation, sequencing); 10 mM Tris-HCl pH 7.5, 50 mM NaCl, 1 mM DTT, 4% glycerol, room temperature, 30 min; GST-TFs on glutathione beads, 16-mer random dsDNA library, 0.1% formaldehyde crosslink after washing; high values mean tight binding
For one experiment, the target named is T1, FLI1 (Homo sapiens, UniProt Q01543 1-452).
T1 sequence: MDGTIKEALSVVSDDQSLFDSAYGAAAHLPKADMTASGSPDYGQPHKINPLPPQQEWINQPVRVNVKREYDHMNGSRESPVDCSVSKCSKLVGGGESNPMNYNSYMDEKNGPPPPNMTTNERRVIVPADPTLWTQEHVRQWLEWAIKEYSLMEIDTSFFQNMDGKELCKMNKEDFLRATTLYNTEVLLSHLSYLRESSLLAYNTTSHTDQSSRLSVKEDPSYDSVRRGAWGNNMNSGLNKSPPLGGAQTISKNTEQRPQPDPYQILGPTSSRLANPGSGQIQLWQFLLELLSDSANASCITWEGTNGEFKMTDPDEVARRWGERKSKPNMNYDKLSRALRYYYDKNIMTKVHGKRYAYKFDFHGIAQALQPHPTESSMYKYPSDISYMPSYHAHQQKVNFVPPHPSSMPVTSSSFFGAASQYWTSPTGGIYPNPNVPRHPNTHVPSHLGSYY
As to conditions: protein: recombinant; tags: N-terminal GST; dsDNA, one strand shown. The method, boiled down: (§1)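 Beads coated with glutathione captured GST-fused human transcription factors that had been expressed in yeast, and the factors were then given DNA barcodes and pooled with a tag-only sample. The pools were incubated with 200 nmole of a random double-stranded 16-mer DNA library in Tris/NaCl/DTT/glycerol buffer for 30 min at room temperature, washed, crosslinked with 0.1% formaldehyde and proximity-ligated with BsaI/T4 ligase at 37 °C for 1 h. PCR amplification and Illumina NextSeq500 sequencing came last. Binding signal is each hexamer's read frequency for a factor divided by its frequency for the tag-only sample.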

Another experiment has as its target T2, ELK1 (Homo sapiens, UniProt P19419 1-428).
T2 sequence: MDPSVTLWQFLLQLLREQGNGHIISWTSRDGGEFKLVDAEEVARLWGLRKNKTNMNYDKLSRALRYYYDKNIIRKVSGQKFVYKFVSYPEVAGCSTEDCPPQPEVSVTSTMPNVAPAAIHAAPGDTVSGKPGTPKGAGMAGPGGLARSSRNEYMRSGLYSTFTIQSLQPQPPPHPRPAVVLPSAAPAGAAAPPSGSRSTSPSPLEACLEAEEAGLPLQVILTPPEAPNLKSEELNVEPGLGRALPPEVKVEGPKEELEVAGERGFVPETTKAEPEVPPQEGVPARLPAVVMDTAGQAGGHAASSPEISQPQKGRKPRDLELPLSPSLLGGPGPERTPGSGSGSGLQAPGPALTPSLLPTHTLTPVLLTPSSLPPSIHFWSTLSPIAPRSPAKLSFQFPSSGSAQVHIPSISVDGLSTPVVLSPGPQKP
As to conditions: protein: recombinant; tags: N-terminal GST; dsDNA, one strand shown. An outline of the steps: as §1

In another experiment the target is T3, GABPA (Homo sapiens, UniProt Q06546 1-454).
T3 sequence: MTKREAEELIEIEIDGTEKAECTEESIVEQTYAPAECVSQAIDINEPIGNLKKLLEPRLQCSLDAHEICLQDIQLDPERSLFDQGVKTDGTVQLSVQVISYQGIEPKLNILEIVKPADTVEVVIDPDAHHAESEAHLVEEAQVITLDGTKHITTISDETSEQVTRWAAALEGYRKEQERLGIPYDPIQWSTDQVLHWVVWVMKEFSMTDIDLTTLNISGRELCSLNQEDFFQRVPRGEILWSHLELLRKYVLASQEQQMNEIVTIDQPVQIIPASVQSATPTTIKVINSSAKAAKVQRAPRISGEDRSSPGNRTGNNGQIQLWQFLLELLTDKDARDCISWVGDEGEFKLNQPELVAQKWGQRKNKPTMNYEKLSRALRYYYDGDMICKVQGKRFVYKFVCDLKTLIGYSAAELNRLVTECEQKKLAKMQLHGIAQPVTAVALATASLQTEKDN
As to conditions: protein: recombinant; tags: N-terminal GST; dsDNA, one strand shown. The method, boiled down: as §1

Another experiment concerns the target ELF1 (Homo sapiens, UniProt P32519 1-619). As to conditions: protein: recombinant; tags: N-terminal GST; dsDNA, one strand shown. An outline of the steps: as §1
For a further experiment, the target named is SPI1 (Homo sapiens, UniProt P17947 1-270). To be noted: protein: recombinant; tags: N-terminal GST; dsDNA, one strand shown. An outline of the steps:
as §1

The target in another experiment is ETV5 (Homo sapiens, UniProt P41161 1-510). As to conditions: protein: recombinant; tags: N-terminal GST; dsDNA, one strand shown. An outline of the steps:
as §1

Another experiment has as its target HSF1 (Homo sapiens, UniProt Q00613 1-529). As to conditions: protein: recombinant; tags: N-terminal GST; chain copies: 3; dsDNA, one strand shown. The method, boiled down: as §1
A further experiment addresses T4, SPIC (Homo sapiens, UniProt Q8N5J4 1-248).
T4 sequence: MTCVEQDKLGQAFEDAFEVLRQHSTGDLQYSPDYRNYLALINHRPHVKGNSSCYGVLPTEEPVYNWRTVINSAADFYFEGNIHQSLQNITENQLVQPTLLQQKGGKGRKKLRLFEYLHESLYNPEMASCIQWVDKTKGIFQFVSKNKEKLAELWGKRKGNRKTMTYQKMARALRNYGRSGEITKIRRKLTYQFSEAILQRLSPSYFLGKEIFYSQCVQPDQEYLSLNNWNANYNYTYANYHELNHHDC
To be noted: protein: recombinant; tags: N-terminal GST; dsDNA, one strand shown. The method, boiled down:
as §1

A further experiment has as its target T5, ELK4 (Homo sapiens, UniProt P28324-2 1-405).
T5 sequence: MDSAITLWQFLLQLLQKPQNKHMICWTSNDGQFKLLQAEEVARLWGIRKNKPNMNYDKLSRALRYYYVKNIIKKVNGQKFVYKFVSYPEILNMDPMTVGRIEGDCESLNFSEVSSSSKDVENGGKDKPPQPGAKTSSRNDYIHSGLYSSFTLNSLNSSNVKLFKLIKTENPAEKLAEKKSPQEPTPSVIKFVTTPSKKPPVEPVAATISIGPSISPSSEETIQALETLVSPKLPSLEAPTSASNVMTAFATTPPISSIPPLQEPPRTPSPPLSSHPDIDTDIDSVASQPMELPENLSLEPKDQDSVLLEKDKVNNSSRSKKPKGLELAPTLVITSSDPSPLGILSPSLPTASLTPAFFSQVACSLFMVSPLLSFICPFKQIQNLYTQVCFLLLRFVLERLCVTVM
To be noted: protein: recombinant; tags: N-terminal GST; dsDNA, one strand shown. The method, boiled down:
as §1

The target in the next experiment is CRX (Homo sapiens, UniProt O43186 1-299). As to conditions: protein: recombinant; tags: N-terminal GST; dsDNA, one strand shown. An outline of the steps: as §1
A further experiment addresses ETV1 (Homo sapiens, UniProt P50549 1-477). As to conditions: protein: recombinant; tags: N-terminal GST; dsDNA, one strand shown. The method, boiled down:
as §1

The target of another experiment is T6, EHF (Homo sapiens, UniProt Q9NZC4 1-300).
T6 sequence: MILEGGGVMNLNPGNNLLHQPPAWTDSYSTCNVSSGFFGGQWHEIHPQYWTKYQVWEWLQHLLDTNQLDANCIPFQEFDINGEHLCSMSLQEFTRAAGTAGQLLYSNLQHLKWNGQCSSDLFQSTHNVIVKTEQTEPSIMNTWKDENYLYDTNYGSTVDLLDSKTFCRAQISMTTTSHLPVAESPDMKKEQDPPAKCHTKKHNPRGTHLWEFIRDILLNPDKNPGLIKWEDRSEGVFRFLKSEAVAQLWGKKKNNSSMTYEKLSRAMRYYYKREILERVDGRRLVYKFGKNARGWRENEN
As to conditions: protein: recombinant; tags: N-terminal GST; dsDNA, one strand shown. An outline of the steps: as §1

For the next experiment, the target named is SPIB (Homo sapiens, UniProt Q01892 1-262). As to conditions: protein: recombinant; tags: N-terminal GST; dsDNA, one strand shown. The method, boiled down:
as §1

Another experiment concerns the target T7, ELK3 (Homo sapiens, UniProt P41970 1-407).
T7 sequence: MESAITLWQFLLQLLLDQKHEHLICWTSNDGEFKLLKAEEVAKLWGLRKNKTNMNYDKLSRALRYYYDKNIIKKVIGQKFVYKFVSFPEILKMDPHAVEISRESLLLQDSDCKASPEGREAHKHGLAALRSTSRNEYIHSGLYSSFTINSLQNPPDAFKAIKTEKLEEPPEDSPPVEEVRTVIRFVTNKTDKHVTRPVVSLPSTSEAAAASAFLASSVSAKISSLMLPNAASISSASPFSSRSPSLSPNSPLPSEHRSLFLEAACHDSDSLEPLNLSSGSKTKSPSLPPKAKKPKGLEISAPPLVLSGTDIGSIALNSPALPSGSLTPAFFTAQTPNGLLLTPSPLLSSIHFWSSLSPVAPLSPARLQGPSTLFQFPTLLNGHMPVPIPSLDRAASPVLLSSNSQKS
To be noted: protein: recombinant; tags: N-terminal GST; dsDNA, one strand shown. An outline of the steps: as §1

The target in another experiment is T8, FEV (Homo sapiens, UniProt Q99581 1-238).
T8 sequence: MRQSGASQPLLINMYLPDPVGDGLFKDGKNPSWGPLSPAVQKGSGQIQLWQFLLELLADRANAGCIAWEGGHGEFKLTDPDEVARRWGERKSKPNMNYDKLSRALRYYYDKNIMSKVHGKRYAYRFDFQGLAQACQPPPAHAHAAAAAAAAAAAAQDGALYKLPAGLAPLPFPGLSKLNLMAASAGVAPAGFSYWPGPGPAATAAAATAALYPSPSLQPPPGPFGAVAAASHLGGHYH
As to conditions: protein: recombinant; tags: N-terminal GST; dsDNA, one strand shown. An outline of the steps:
as §1

A further experiment concerns the target ELF4 (Homo sapiens, UniProt Q99607 1-663). To be noted: protein: recombinant; tags: N-terminal GST; dsDNA, one strand shown. An outline of the steps: as §1

Chain of ETV5 (P41161 whole entry): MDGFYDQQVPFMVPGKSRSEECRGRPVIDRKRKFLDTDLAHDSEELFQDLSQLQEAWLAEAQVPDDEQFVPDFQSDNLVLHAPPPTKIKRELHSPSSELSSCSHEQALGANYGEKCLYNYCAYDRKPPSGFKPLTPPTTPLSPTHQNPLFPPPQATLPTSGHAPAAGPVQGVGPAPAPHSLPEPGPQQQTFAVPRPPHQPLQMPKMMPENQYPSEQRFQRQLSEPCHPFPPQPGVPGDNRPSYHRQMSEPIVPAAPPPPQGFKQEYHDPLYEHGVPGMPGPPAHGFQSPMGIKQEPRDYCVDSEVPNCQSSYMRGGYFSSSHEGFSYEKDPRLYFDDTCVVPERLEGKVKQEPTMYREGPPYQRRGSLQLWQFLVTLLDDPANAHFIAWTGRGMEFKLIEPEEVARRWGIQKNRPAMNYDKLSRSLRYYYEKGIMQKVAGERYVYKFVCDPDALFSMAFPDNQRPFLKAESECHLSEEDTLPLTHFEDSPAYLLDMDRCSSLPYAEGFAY
Chain of HSF1 (Q00613 whole entry): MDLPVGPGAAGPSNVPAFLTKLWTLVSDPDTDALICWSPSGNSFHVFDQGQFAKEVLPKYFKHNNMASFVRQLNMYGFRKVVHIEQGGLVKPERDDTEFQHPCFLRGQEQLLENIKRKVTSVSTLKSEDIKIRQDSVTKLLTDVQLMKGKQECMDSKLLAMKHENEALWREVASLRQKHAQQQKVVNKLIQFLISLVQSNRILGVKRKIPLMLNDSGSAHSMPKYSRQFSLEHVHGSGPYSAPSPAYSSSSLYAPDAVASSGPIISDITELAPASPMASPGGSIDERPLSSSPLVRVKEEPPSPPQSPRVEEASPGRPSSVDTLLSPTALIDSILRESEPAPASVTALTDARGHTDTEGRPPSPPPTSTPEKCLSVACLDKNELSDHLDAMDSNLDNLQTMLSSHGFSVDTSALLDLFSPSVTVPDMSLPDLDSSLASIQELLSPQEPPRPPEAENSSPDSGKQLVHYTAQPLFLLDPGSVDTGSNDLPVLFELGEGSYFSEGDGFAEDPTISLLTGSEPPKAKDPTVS
Chain of ETV1 (P50549 whole entry): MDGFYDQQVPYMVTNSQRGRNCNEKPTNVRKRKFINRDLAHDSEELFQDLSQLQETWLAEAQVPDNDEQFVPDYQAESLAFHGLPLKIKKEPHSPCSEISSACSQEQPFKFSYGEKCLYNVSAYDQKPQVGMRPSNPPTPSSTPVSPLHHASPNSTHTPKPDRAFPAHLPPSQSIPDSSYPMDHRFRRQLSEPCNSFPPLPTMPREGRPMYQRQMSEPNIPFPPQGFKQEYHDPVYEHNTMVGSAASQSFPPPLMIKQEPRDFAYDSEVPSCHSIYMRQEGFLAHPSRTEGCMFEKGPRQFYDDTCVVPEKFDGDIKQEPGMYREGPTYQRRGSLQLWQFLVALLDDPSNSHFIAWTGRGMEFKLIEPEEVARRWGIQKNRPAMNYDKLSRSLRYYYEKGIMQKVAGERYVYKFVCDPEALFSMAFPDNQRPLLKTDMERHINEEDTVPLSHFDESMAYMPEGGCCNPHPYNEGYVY
Chain of ELF1 (P32519 whole entry): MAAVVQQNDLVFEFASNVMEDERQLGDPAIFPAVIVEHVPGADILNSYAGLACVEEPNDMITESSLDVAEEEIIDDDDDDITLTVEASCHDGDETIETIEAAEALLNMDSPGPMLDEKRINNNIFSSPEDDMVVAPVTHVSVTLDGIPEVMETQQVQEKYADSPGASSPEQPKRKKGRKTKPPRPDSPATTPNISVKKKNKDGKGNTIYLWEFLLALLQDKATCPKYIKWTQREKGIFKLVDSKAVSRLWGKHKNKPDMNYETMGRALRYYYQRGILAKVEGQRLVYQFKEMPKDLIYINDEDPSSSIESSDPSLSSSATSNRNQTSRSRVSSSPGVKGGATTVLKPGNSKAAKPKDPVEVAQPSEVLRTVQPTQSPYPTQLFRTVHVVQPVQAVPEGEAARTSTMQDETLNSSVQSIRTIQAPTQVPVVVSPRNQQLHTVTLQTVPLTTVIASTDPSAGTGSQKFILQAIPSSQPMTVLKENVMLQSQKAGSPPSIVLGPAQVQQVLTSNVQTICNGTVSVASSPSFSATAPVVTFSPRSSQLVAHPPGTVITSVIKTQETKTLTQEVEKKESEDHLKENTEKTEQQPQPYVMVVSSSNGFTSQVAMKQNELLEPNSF
Chain of SPIB (Q01892 whole entry): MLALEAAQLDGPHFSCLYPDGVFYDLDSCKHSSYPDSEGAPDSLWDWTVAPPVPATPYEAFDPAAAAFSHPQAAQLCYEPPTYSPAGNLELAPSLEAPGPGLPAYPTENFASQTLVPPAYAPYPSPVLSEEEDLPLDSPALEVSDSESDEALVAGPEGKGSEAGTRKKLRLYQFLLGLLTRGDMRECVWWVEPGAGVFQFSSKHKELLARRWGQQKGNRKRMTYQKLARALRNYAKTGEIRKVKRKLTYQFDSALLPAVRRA
Chain of CRX (O43186 whole entry): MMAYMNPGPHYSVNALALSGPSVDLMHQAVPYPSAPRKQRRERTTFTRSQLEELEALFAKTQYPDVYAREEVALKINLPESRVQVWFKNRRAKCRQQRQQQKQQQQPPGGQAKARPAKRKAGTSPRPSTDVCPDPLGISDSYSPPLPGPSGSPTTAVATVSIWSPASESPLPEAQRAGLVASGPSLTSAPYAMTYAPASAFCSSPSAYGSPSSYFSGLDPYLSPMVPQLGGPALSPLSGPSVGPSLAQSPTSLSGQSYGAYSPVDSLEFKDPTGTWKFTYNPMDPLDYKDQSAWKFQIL
Chain of ELF4 (Q99607 whole entry): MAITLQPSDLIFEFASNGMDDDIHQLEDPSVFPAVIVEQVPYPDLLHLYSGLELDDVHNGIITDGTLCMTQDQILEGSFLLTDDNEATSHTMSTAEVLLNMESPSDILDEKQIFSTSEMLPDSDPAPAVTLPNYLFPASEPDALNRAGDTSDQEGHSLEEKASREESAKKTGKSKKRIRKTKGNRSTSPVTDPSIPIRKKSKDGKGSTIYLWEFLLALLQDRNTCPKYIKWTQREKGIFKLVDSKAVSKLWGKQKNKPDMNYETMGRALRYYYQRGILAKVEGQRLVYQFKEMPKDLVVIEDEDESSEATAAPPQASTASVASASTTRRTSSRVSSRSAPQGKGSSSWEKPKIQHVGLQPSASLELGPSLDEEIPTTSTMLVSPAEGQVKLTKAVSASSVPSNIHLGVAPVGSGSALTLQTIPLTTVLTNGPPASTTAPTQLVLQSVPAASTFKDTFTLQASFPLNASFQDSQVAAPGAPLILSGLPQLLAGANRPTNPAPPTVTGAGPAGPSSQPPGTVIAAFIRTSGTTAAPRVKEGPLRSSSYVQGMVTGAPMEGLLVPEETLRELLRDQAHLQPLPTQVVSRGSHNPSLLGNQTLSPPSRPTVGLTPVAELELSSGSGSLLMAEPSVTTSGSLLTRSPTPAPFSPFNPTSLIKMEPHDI

With TCATAA, the binding signal with FLI1 is 1.03 fold enrichment (6-mer frequency, TF over GST control); with ELK1, 1.05 fold enrichment (6-mer frequency, TF over GST control); with GABPA, 1.03 fold enrichment (6-mer frequency, TF over GST control); in the experiment with ELF1, 1.02 fold enrichment (6-mer frequency, TF over GST control); with SPI1, 1.06 fold enrichment (6-mer frequency, TF over GST control); with ETV5, 1.06 fold enrichment (6-mer frequency, TF over GST control). Besides, the binding signal in the experiment with HSF1 was 1.14 fold enrichment (6-mer frequency, TF over GST control); with SPIC it was 1.12 fold enrichment (6-mer frequency, TF over GST control); with ELK4, 1.09 fold enrichment (6-mer frequency, TF over GST control); in the experiment with CRX it was 1.38 fold enrichment (6-mer frequency, TF over GST control); with ETV1 it was 1.07 fold enrichment (6-mer frequency, TF over GST control).

As to CTCGTG, the binding signal with FLI1 was 1.19 fold enrichment (6-mer frequency, TF over GST control); with ELK1, 1.09 fold enrichment (6-mer frequency, TF over GST control); with GABPA, 1.28 fold enrichment (6-mer frequency, TF over GST control); in the experiment with ELF1, 1.16 fold enrichment (6-mer frequency, TF over GST control); in the experiment with EHF it was 1.07 fold enrichment (6-mer frequency, TF over GST control); in the experiment with SPIB, 1.05 fold enrichment (6-mer frequency, TF over GST control). The binding signal with ELK3 is 1.11 fold enrichment (6-mer frequency, TF over GST control); in the experiment with FEV it was 1.05 fold enrichment (6-mer frequency, TF over GST control); in the experiment with ETV5, 1.03 fold enrichment (6-mer frequency, TF over GST control); in the experiment with HSF1 it was 1.18 fold enrichment (6-mer frequency, TF over GST control); with SPIC it was 1.03 fold enrichment (6-mer frequency, TF over GST control); in the experiment with ELF4 it was 1.21 fold enrichment (6-mer frequency, TF over GST control). In the experiment with ETV1, the binding signal was 1.18 fold enrichment (6-mer frequency, TF over GST control).

These data come from PMC7862700, “An all-to-all approach to the identification of sequence-specific readers for epigenetic DNA modifications on cytosine”.
